This passage reports Potency and outcome results from PubChem BioAssay (NCATS).

The target in assay [1] is Cytochrome P450 3A4 (Homo sapiens) (UniProt P08684). Briefly: qHTS Assay for Inhibitors and Substrates of Cytochrome P450 3A4 (AID 884). Note: nearly all actives have a fitted effect of over 50% in size. Note: potency is the fitted concentration of half-maximal effect. A digest of the protocol: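 20 nM human CYP3A4 with 25 uM Luciferin-PPXE (at KM) in 200 mM KPO4, preincubated 10 min with compound; NADPH regeneration started a 60 min RT reaction. Luciferin detected by luminescence, normalized to 57 uM ketoconazole as full inhibition.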
Sequence of Cytochrome P450 3A4 (Homo sapiens) (P08684 whole entry, looked up): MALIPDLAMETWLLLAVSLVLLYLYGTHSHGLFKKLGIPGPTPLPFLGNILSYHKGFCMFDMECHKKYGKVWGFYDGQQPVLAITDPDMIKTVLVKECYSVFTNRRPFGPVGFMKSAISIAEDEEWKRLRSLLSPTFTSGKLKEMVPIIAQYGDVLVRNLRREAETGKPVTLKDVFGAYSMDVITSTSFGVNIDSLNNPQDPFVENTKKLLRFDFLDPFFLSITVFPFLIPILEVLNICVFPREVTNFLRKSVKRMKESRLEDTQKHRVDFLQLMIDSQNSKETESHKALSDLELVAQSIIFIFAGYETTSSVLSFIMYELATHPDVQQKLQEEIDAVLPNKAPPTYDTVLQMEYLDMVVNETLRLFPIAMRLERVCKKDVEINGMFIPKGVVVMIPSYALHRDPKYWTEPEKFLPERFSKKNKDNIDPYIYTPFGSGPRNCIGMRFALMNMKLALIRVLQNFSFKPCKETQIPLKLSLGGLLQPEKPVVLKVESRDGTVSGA
A general note: qHTS replaces the single test concentration by a dilution series.

Assay [2] has as its target Luciferin 4-monooxygenase (Photinus pyralis) (UniProt P08659). Briefly: Biochemical firefly luciferase enzyme assay for NPC (AID 624030).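 Note: purified P. pyralis luciferase at 10 nM with luciferin and ATP substrate; nearly all actives have a fitted effect of over 70% in size.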 A digest of the protocol: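 Purified P. pyralis luciferase at 10 nM in 50 mM Tris Acetate (final), luminescence read within 5 minutes of enzyme addition to compounds. Activity normalised to PTC124 versus DMSO; concentration-response curves classed by r2, magnitude and activity.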

A short description of assay [3]: S16 Schwann cell viability assay (CellTiter-Glo assay) (AID 624031).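 Note: native untransfected S16 rat Schwann cells; cellular ATP luminescence as a viability measure; nearly all actives have a fitted effect of over 70% in size.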 A digest of the protocol:
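Concentration-effect curves come from CellTiter-Glo luminescence of S16 rat Schwann cells after 24 h compound exposure. Each reading was normalized to DMSO wells (0%) and wells without cells, and curves were ranked by r2 and response magnitude.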
In general terms: Cellular ATP, detected with luciferase, serves as a proxy for viable cell number.

Assay [4] is described as follows: S16 Schwann cell PMP22 intronic element firefly luciferase assay (AID 624032). Note: nearly all actives have a fitted effect of over 30% in size. A digest of the protocol: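 Rat S16 Schwann cells stably carrying firefly luciferase driven by a PMP22 intronic element, in 10% FBS, treated 24 h at 37 C. ONE-Glo luminescence normalized to PTC124 control and DMSO (0%); curves classed by r2, magnitude and activity.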
Another assay deals with 7G8. Briefly: qHTS profiling for inhibitors of Plasmodium falciparum proliferation (AID 504749). Note: nearly all actives have a fitted effect of over 60% in size. Note: potency is the fitted concentration of half-maximal effect. As to conditions: P. falciparum in erythrocytes, SYBR Green DNA, 72 h; series mostly up to 12.8 µM. A digest of the protocol:
(§1)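 P. falciparum-infected erythrocytes (0.3% parasitemia, 2.5% hematocrit) incubated with compound 72 h at 37 C, 5% CO2. Parasite DNA detected by SYBR Green after lysis, overnight at room temperature; normalised to 0.29 uM artemisinin and DMSO.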

In a further assay the test system is CP215. The description is as above. The conditions noted are these: P. falciparum in erythrocytes, SYBR Green DNA, 72 h; series mostly up to 12.8 µM. In a few lines: as §1
A further assay relates to DFO2036. Described as above. As to conditions: P. falciparum in erythrocytes, SYBR Green DNA, 72 h; series mostly up to 12.8 µM. In a few lines: as §1
The test system of a further assay is DIV14. The assay is described as above. The conditions noted are these: P. falciparum in erythrocytes, SYBR Green DNA, 72 h; series mostly up to 12.8 µM. A digest of the protocol: as §1
The subject of another assay is GB4. The description is as above. As to conditions: P. falciparum in erythrocytes, SYBR Green DNA, 72 h; series mostly up to 12.8 µM. In a few lines: as §1
In the next assay the test system is W2. Described as above. As to conditions: P. falciparum in erythrocytes, SYBR Green DNA, 72 h; series mostly up to 12.8 µM. A digest of the protocol:
as §1

Assay [5] has as its target Glucocorticoid receptor (Homo sapiens) (UniProt P04150). Briefly: GR-GFP Redistribution (AID 450;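 active = compounds whose dose series gives a full or clear partial fitted curve of increased nuclear translocation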; note: potency is the fitted concentration of half-maximal effect). The conditions noted are these: U2OS GR-GFP nuclear translocation, laser cytometry, 2 h.
Assay [6] deals with Mitogen-activated protein kinase 10 (Mus musculus) (UniProt Q61831). Description: JNK3 AlphaScreen Assay (AID 530; active = well fitted curve in either direction with a large enough effect, not every such curve was filed as active;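 note: kinase came from lysate of stimulated human HepG2 cells; signal reports phosphorylation of biotinylated GST-cJun 1-79 at Ser73 with 10 µM ATP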). In a few lines:
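Pre-activated (IL-1β/TNFα) JNK3 in HepG2 lysates phosphorylates biotin-GST-cJun(1-79), 10 uM ATP; anti-phospho-cJun(Ser73) AlphaScreen read at room temperature, pH 7.6 Tris buffer. Compounds pre-incubated 15 min as titrations.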

Assay [7] deals with 3',5'-cyclic-AMP phosphodiesterase 4B (Homo sapiens) (UniProt Q07343). Briefly: qHTS Assay for Inhibitors of PDE-IV (AID 607; active = well fitted activation curve with a large enough effect in the main read-out, with a control signal flat, not every such curve was filed as active). A digest of the protocol:
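Cell-based read-out of cAMP via a modified cyclic nucleotide-gated channel and membrane potential dye (535/590 nm) in HEK293 cells expressing PDE4 endogenously. Compounds tested up to 22.9 uM final; 100 uM RO 20-1724 reference.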

For assay [8], the target named is Cytochrome P450 2D6 (Homo sapiens) (UniProt P10635). Briefly: qHTS Assay for Inhibitors and Substrates of Cytochrome P450 2D6 (AID 891).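 Note: luciferin methyl ether substrate demethylated by CYP2D6 with NADPH regeneration; nearly all actives have a fitted effect of over 60% in size.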 In a few lines:
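Human CYP2D6 (5 nM) with 30 uM Luciferin-ME EGE (at Km) in 100 mM KPO4, compound preincubated 10 min, then NADPH regeneration system for 60 min at room temperature. Luciferin read by luminescence; normalized to 1.43 uM quinidine.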

For assay [9], the target named is DNA dC->dU-editing enzyme APOBEC-3G (Homo sapiens) (UniProt Q9HC16). Description: qHTS for inhibitors of Vif-A3G interactions: Validation (AID 588379). In a few lines: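 HeLa cells stably expressing Vif and A3G-eYFP, 700 cells/well, incubated overnight at 37 deg C, then exposed to compound overnight at 37 deg C. Inhibition of Vif-mediated degradation read as increased yellow fluorescence (Ex 488/Em 500-530) by laser-scanning cytometry.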
Sequence of DNA dC->dU-editing enzyme APOBEC-3G (Homo sapiens) (Q9HC16 whole entry, looked up): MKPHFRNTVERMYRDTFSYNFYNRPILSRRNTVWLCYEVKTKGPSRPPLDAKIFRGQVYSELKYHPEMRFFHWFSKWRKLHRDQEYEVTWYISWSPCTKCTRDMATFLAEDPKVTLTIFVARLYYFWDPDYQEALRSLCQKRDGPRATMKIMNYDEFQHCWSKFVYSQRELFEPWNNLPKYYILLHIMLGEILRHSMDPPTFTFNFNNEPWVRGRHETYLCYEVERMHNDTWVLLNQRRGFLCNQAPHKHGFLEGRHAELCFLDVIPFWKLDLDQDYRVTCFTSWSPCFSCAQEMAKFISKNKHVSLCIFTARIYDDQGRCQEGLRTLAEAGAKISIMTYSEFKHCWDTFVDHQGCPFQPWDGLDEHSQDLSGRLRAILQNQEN

Assay [10] deals with Cytochrome P450 3A4 (Homo sapiens) (UniProt P08684). Briefly: qHTS Assay for Activators of Cytochrome P450 3A4 (AID 885). Note: nearly all actives have a fitted effect of over 65% in size. A digest of the protocol:
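Signal was normalized against complete inhibition by 57 uM ketoconazole. The reaction used 20nM CYP3A4 with 25uM Luciferin-PPXE, 10-min compound preincubation and a 60-min NADPH-supported step at RT.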

A number with no mark means an inactive call. Records with an inconclusive call do not appear. The source made the active and inactive calls. Unless noted, calls come from the whole dose curve; as a rule, active = well fitted curve in the direction sought with a large enough effect; inconclusive = small, poorly fitted or top-dose-only effect, or another doubt; inactive = no such curve, though single readings can be large; an effect the other way counts as inactive or inconclusive.

Sequence of Luciferin 4-monooxygenase (Photinus pyralis) (P08659 whole entry, looked up): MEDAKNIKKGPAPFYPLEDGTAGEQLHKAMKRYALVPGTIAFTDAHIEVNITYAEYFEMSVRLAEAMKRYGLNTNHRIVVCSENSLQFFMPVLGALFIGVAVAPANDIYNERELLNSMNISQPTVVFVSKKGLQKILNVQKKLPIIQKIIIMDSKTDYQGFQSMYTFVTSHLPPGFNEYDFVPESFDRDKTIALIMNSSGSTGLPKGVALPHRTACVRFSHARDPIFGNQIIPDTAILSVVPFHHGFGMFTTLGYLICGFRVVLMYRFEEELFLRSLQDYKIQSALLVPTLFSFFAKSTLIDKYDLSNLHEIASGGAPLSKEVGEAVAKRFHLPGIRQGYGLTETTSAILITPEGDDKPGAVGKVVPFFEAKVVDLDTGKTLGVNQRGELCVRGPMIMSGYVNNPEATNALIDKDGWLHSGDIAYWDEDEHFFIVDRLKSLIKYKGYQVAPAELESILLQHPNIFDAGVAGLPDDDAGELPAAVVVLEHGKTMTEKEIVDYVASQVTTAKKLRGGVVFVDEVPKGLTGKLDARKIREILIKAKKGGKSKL
Sequence of 3',5'-cyclic-AMP phosphodiesterase 4B (Homo sapiens) (Q07343 whole entry, looked up): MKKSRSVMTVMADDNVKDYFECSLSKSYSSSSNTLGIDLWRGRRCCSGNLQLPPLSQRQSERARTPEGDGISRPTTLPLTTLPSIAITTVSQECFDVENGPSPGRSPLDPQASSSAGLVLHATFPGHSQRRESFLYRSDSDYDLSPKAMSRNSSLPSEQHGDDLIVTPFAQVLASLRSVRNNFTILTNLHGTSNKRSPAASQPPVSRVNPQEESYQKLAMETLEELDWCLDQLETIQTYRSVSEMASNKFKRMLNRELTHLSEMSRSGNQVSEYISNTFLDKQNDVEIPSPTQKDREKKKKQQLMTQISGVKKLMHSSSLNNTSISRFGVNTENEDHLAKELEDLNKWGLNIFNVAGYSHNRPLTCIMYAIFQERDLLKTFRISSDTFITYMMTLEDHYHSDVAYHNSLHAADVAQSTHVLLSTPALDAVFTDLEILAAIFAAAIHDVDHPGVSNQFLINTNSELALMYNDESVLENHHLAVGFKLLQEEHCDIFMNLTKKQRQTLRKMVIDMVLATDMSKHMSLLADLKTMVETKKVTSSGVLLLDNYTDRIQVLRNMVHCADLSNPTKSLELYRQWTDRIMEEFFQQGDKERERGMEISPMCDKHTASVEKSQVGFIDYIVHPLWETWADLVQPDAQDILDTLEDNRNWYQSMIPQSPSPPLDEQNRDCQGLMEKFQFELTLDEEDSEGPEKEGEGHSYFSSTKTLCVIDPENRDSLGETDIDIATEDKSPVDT
Sequence of Glucocorticoid receptor (Homo sapiens) (P04150 whole entry, looked up): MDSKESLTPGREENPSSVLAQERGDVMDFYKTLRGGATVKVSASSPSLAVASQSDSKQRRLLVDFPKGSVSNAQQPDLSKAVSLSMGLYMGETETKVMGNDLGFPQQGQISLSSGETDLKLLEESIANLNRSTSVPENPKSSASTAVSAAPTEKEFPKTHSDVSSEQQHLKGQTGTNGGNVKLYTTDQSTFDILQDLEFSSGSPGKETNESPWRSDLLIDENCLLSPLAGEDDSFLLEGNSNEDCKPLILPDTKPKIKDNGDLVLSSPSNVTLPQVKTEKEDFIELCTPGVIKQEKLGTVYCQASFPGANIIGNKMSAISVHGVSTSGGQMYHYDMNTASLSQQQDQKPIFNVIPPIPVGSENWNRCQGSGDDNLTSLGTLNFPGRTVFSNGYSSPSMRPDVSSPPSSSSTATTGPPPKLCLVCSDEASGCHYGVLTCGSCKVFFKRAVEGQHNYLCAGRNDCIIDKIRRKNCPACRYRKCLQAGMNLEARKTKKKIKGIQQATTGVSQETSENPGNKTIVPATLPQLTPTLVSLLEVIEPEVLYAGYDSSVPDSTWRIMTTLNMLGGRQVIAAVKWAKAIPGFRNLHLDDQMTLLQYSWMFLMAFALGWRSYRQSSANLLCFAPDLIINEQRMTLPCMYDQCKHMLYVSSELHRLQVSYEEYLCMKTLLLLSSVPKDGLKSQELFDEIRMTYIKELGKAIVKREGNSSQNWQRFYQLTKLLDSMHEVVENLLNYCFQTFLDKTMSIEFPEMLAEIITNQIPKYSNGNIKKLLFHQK
Sequence of Cytochrome P450 2D6 (Homo sapiens) (P10635 whole entry, looked up): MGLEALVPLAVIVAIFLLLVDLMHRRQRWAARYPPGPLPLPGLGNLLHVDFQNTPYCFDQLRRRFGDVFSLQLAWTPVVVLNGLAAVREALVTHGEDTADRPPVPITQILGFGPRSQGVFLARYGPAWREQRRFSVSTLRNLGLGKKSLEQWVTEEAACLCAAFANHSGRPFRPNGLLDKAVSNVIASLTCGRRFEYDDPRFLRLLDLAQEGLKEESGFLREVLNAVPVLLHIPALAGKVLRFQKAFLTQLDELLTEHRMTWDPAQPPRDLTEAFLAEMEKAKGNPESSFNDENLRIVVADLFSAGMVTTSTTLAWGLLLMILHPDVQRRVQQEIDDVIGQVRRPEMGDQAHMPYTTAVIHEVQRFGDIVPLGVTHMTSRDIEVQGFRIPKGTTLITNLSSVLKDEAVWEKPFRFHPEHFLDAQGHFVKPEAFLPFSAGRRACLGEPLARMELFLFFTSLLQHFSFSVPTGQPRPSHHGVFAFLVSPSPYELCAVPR

For the compound `CC1(C)SC2C(N3C(=O)C(c4ccccc4)NC3(C)C)C(=O)N2C1C(=O)O` (centres undefined), the Potency result (in assay [1]; in assay [2]; in assay [4]; in the assay on 7G8; with CP215; in the assay with DFO2036) was “inactive” each time. Besides, the Potency result with DIV14, in the assay on GB4 and with W2 was “inactive” in each case. The outcome in assay [3] was inactive.

As for `CNC1C(OC2C(O[C@@H]3C(O)C(O)[C@@H](N=C(N)N)C(O)C3N=C(N)N)OC(C)[C@@]2(O)CO)OC(CO)C(O)C1O` (some centres undefined), the Potency entry (in assay [1]; in [2]; in assay [4]; with 7G8; in the assay with CP215; with DFO2036) was “inactive” in each case. The Potency result with DIV14, in the assay with GB4 and in the assay on W2 was “inactive” throughout. The result in assay [3] was inactive.

On to `CC1(C)OC2CC(=O)OC[C@@]23C1CC(=O)[C@]1(C)C3CC[C@@]2(C)C(c3ccoc3)OC(=O)C3O[C@@]321` (some centres undefined), for which the Potency entry (in assay [2]; in assay [4]; in the assay on 7G8; in the assay with CP215; with DFO2036; in the assay on DIV14) was “inactive” throughout. Besides, the Potency entry with GB4 was “inactive”. For the same compound, in assay [3], the outcome was inactive.

With `Cc1cc2ccc(=O)oc2cc1OC[C@@H](O)C(C)(C)O`, the Potency in [5] was > 46 µM. Besides, the Potency result in [6], in assay [1] and in [8] was “inactive” throughout. Also, the call in assay [7] and in [9] was inactive.

Take `CC(=O)N[C@@H]1C(O)OC(CO)C(O)C1O` (some centres undefined): the Potency entry (in [1]; in [2]; in [4]; in the assay on CP215; in the assay with W2) was “inactive” throughout. Also, the result in [3] was inactive.

In the case of `CN(C)CCCOC1C(C(O)CO)OC2OC(C)(C)O[C@@H]21` (some centres undefined), the Potency entry (in assay [1]; in assay [4]; in the assay with 7G8; in the assay on CP215; in the assay with DIV14; in the assay on GB4) was “inactive” each time. Further, the Potency entry in the assay on W2 was “inactive”.

Turning to `Cc1cc(O)c(C=O)c2c1C(=O)Oc1c(COC(=O)/C=C/C(=O)O)c(O)c(C(=O)O)c(C)c1O2`, the Potency entry in assay [10] was “inactive”.

With `CC1C2CCC3C4CC=C5CC(N(C)C)CC[C@@]5(C)C4CC[C@@]32CN1C` (some centres undefined), the Potency result (in assay [1]; in assay [2]; in assay [4]; with CP215; with DFO2036; in the assay with DIV14) was “inactive” in each case. The Potency result in the assay on GB4 is “inactive”. In addition, the call in assay [3] was inactive.

`CNC1CC(N)[C@H](O)[C@@H](O[C@@H]2OC(CO)C3OC4(OC(C(N)CO)C(O)C(O)C4O)O[C@@H]3[C@H]2O)C1O` (some centres undefined): the Potency entry (in assay [1]; in assay [2]; in assay [4]; in the assay with 7G8; in the assay on CP215; with DIV14) was “inactive” each time. For the same compound, the Potency entry in the assay on GB4 was “inactive”. In addition, in [3], the outcome was inactive.

Regarding `COc1cc(C2c3cc4c(cc3C(O[C@@H]3OC5COC(c6cccs6)OC5C(O)C3O)C3COC(=O)C23)OCO4)cc(OC)c1O` (some centres undefined), the Potency is 6.31 µM (active) in assay [1]; 0.631 µM (active) in the assay with 7G8; 4.26 µM (active) with CP215; 1.12 µM (active) in the assay on DFO2036; 1.9 µM (active) in the assay with DIV14; 2.39 µM (active) in the assay on GB4. Further, the Potency with W2 was 1.2 µM (active). For the same compound, the Potency entry in assay [10] and in [2] was “inactive” in each case. The result in assay [3] was inactive.
